Measured values reported in PubChem BioAssay (NCATS).
Records with an inconclusive call do not appear. Calls of active or inactive are those of the source. Unless noted, calls come from the whole dose curve; as a rule, active = well fitted curve in the direction sought with a large enough effect; inconclusive = small, poorly fitted or top-dose-only effect, or another doubt; inactive = no such curve, though single readings can be large; an effect the other way counts as inactive or inconclusive.

What was measured:
[1] = target: Lysosomal acid glucosylceramidase (Homo sapiens) (UniProt P04062); test: Glucocerebrosidase-p2 (AID 348; in the data active = potency below about 10 µM; note: potency is the fitted concentration of half-maximal effect); conditions: purified GBA, blue fluorogenic substrate, 40 min
Lysosomal acid glucosylceramidase (Homo sapiens), sequence (P04062 whole entry, looked up): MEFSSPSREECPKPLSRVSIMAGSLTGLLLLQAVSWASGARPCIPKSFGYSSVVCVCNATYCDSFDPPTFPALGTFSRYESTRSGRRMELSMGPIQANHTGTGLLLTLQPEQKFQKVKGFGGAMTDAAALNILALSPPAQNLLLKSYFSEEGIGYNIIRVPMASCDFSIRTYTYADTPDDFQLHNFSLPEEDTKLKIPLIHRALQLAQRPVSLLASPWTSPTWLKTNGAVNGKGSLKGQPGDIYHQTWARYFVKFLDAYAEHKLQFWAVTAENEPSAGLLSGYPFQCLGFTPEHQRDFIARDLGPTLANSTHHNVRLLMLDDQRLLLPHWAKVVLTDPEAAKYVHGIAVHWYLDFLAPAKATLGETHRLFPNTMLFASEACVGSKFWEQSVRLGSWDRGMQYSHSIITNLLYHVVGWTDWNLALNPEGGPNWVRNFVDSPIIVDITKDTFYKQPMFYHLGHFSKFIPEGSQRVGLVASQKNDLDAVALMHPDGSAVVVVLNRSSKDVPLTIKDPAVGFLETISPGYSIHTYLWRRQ
Method in brief: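 Compounds titrated from 0.6 nM upwards against 0.2 nM enzyme in pH 5.9 citric acid/KH2PO4, taurocholate, tween-20; blue fluorogenic substrate 80 uM, 40 min room temperature, stopped and read Ex 365/Em 440 for AC50.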

[2] = AP1 Signaling Pathway (AID 357; active = well fitted curve in either direction with a large enough effect, not every such curve was filed as active; note: % is set by controls: 0 for no effect and ±100 for the full control effect); conditions: ME-180 AP-1-bla reporter, EGF-induced, beta-lactamase ratio, 5 h; at 7.69 µM (top of the series) unless noted
Method in brief: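 ME-180 cells with beta-lactamase reporter under AP-1 response element, stimulated with EC50 EGF; compounds tested in titration series, 5 h at 37 °C. CCF4 substrate added 2.5 h at room temperature; 460/530 nm emission ratio gave %activity and AC50.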

[3] = target: Cytochrome P450 1A2 (Homo sapiens) (UniProt P05177); test: p450-cyp1a2 (AID 410; calls by dose curve; note: potency is the fitted concentration of half-maximal effect;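 for activity change, negative = inhibition: -100% = full effect of reference inhibitor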); conditions: recombinant CYP1A2, luciferin-ME demethylation, luminescence; series mostly up to 57 µM
Cytochrome P450 1A2 (Homo sapiens), sequence (P05177 whole entry, looked up): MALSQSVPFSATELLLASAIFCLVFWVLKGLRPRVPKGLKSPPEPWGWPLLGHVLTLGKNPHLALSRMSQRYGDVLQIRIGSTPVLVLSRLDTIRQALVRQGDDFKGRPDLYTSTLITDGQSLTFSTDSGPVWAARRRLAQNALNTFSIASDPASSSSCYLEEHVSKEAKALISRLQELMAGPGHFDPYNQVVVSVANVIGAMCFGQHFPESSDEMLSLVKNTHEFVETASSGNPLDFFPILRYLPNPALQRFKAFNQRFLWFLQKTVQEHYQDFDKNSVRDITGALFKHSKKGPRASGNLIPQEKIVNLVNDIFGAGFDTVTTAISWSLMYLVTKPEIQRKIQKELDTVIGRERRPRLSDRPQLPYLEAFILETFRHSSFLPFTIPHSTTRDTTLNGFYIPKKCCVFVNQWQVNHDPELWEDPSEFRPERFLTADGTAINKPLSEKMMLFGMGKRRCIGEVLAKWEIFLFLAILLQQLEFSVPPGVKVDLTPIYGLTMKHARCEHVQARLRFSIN
Method in brief: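 Inhibition was calculated relative to 57 uM furafylline (full inhibition). The reaction used human CYP1A2 at 20nM with Luciferin-ME at its Km, 100uM, driven by an NADPH-regenerating system for 60 min at room temperature.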

[4] = NFAT Signaling Pathway (AID 444; active = well fitted curve in either direction with a large enough effect, not every such curve was filed as active;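 note: carbachol stimulus at about its EC50 of 1 µM final; % is set by controls: 0 for no effect and ±100 for the full control effect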); conditions: Jurkat NFAT-bla M1, carbachol, beta-lactamase ratio, 5 h; at 7.69 µM (top of the series) unless noted
Method in brief: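 Read-out: CCF4 FRET ratio (460 nm/530 nm) after 1 h RT dye loading, used for %activity and AC50 from titration series. Cells: Jurkat NFAT-β-lactamase/M1 line, treated with compound plus 1 uM carbachol for 5 h, 37 °C.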

[5] = Stat Signaling Pathway (AID 446; active = well fitted curve in either direction with a large enough effect, not every such curve was filed as active;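 note: ME-180 cervical cancer cells given 40 pM IL-6 alongside compound; SIE-controlled beta-lactamase reporter measured as 460/530 nm FRET emission ratio; % is set by controls: 0 for no effect and ±100 for the full control effect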); conditions: ME-180 SIE beta-lactamase reporter, IL-6 stimulated, 5 h; at 7.69 µM (top of the series) unless noted
Method in brief: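 ME-180 SIE-bla cells; overnight plating; cpd + IL-6 40 pM, 5 h, 37 C; LiveBLAzer 2.5 h RT; 460/530 nm emission ratio. Normalized to 300 pM IL-6 and 125 nM JAK inhibitor controls.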

[6] = target: Glucocorticoid receptor (Homo sapiens) (UniProt P04150); test: GR-GFP Redistribution (AID 450;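 active = compounds whose dose series gives a full or clear partial fitted curve of increased nuclear translocation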; note: potency is the fitted concentration of half-maximal effect); conditions: U2OS GR-GFP nuclear translocation, laser cytometry, 2 h
Glucocorticoid receptor (Homo sapiens), sequence (P04150 whole entry, looked up, the tested form may be a part): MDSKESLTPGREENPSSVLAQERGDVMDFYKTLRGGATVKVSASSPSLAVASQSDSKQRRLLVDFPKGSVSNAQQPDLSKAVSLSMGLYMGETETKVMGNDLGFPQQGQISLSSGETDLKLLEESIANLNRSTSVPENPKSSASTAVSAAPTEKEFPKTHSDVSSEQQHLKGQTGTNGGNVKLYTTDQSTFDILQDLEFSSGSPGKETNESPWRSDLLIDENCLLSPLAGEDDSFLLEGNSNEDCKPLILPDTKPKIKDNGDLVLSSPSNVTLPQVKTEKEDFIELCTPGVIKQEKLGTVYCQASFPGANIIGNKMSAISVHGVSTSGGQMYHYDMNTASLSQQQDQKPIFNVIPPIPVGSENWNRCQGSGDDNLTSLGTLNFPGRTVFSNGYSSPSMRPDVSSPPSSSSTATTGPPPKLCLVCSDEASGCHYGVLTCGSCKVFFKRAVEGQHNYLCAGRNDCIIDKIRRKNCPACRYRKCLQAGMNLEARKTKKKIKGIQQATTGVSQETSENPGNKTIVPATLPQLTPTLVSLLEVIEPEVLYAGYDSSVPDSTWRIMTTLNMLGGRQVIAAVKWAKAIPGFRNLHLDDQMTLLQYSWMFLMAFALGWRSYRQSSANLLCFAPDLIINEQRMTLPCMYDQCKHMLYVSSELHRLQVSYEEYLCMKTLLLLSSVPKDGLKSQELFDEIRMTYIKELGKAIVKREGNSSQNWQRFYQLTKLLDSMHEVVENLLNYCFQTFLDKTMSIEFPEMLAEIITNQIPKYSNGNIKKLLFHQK

[7] = target: Glucocorticoid receptor (Homo sapiens) (UniProt P04150); test: GR-EFC Redistribution (AID 451; calls by dose curve; note: potency is the fitted concentration of half-maximal effect); conditions: CHO-K1 GR-EFC translocation, beta-gal luminescence, 2 h
Method in brief: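 Translocation of GR-ED fusion to nuclear EA restores b-gal, read by luminescence after 1 h room-temperature detection. Engineered CHO-K1 biosensor cells, 1,000/well, exposed 2 h at 37 C to titrations up to 46 uM final.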

[8] = target: Mitogen-activated protein kinase 10 (Mus musculus) (UniProt Q61831); test: JNK3 AlphaScreen Assay (AID 530; active = well fitted curve in either direction with a large enough effect, not every such curve was filed as active;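 note: kinase came from lysate of stimulated human HepG2 cells; signal reports phosphorylation of biotinylated GST-cJun 1-79 at Ser73 with 10 µM ATP; % is set by controls: 0 for no effect and ±100 for the full control effect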); conditions: JNK3 lysate, c-Jun phosphorylation; series mostly up to 57.1 µM
Method in brief: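 Room-temperature AlphaScreen kinase assay; pre-activated HepG2 lysate as JNK3 source, biotin-GST-cJun(1-79) substrate, 10 uM ATP, compound 15 min preincubation.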

[9] = target: 3',5'-cyclic-AMP phosphodiesterase 4B (Homo sapiens) (UniProt Q07343); test: qHTS Assay for Inhibitors of PDE-IV (AID 607; active = well fitted activation curve with a large enough effect in the main read-out, with a control signal flat, not every such curve was filed as active; note: % of control where 0% means no effect); conditions: HEK293 ACTOne CNG channel cells, membrane potential fluorescence; series mostly up to 22.9 µM
3',5'-cyclic-AMP phosphodiesterase 4B (Homo sapiens), sequence (Q07343 whole entry, looked up): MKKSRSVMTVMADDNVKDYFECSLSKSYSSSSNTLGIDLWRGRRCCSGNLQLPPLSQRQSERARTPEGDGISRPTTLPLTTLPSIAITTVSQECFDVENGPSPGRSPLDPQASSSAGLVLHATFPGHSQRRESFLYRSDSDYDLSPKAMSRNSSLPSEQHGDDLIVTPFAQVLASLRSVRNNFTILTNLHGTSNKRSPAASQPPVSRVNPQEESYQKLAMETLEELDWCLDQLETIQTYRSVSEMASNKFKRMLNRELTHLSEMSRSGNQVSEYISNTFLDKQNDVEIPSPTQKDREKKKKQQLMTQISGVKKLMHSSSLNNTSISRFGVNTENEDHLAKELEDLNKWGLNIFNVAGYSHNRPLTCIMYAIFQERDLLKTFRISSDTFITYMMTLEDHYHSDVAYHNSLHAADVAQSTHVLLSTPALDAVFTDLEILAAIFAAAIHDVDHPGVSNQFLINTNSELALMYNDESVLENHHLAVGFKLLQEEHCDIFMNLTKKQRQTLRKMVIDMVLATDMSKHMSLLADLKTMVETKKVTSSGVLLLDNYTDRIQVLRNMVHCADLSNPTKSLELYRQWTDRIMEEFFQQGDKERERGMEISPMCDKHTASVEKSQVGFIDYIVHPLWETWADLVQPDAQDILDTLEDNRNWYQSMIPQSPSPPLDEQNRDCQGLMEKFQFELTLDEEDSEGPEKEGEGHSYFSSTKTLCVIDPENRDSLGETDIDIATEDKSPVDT
Method in brief: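 ACTOne HEK293 cells carry a modified cAMP-gated CNG channel and express endogenous PDE4; plated 1000 cells/well, compounds up to 22.9 uM final. Membrane-potential dye fluorescence (ex 535/em 590) was read; parental cells received 10 uM forskolin + 100 uM RO 20-1724.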

[10] = qHTS Assay for Lipid Storage Modulators (AID 1519; calls by dose curve); conditions: Drosophila S3 cells, BODIPY lipid droplet/cell ratio, laser cytometry, cells loaded with oleic acid; for activity change, negative = inhibition: at 57.5 µM (top of the series)
Method in brief: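 Cells seeded at 5,000 per well were treated with compounds over a concentration series and loaded with oleic acid (400 uM, as added). Lipid droplet fluorescence (488 nm excitation, 500-530 nm channel) was read by laser-scanning cytometry and normalized to 20 uM Triacsin C.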

[11] = target: Dual specificity protein kinase CLK4 (Homo sapiens) (UniProt Q9HAZ1); test: qHTS Assay for Inhibitors of CDC-like Kinase 4 (ADP-FP Assay) (AID 1795); conditions: Transcreener ADP fluorescence polarization; series mostly up to 50 µM; note: % is set by controls: 0 for no effect and ±100 for the full control effect; nearly all actives have a fitted effect of over 60% in size
Dual specificity protein kinase CLK4 (Homo sapiens), sequence (Q9HAZ1 whole entry, looked up): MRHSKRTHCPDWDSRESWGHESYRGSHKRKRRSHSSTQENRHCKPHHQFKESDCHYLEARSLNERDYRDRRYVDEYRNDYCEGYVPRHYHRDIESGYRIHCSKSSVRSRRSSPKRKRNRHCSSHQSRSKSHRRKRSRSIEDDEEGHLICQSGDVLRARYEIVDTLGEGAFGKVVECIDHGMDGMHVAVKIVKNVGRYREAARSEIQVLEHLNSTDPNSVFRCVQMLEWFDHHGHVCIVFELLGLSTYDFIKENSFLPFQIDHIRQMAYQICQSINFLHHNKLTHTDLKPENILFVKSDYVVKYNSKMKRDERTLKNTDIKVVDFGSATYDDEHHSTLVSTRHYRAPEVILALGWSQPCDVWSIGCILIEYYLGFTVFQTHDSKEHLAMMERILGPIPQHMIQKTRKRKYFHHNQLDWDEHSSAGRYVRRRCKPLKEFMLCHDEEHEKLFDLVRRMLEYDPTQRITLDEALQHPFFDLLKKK
Method in brief: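 Recombinant human Clk4 (6.25 nM) phosphorylated RS repeat peptide (100 uM) with 1 uM ATP in Tris pH 7.5/MgCl2/EGTA/DTT/Triton buffer for one hour. ADP was quantified by Transcreener competitive fluorescence polarization against an ADP calibration curve.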

[12] = target: Ubiquitin carboxyl-terminal hydrolase 1 (Homo sapiens) (UniProt O94782); test: Inhibitors of USP1/UAF1: Pilot qHTS (AID 504865); conditions: purified USP1/UAF1, Ub-rhodamine cleavage fluorescence; series mostly up to 54.9 µM; note: nearly all actives have a fitted effect of over 35% in size; note: potency is the fitted concentration of half-maximal effect
Ubiquitin carboxyl-terminal hydrolase 1 (Homo sapiens), sequence (O94782 whole entry, looked up): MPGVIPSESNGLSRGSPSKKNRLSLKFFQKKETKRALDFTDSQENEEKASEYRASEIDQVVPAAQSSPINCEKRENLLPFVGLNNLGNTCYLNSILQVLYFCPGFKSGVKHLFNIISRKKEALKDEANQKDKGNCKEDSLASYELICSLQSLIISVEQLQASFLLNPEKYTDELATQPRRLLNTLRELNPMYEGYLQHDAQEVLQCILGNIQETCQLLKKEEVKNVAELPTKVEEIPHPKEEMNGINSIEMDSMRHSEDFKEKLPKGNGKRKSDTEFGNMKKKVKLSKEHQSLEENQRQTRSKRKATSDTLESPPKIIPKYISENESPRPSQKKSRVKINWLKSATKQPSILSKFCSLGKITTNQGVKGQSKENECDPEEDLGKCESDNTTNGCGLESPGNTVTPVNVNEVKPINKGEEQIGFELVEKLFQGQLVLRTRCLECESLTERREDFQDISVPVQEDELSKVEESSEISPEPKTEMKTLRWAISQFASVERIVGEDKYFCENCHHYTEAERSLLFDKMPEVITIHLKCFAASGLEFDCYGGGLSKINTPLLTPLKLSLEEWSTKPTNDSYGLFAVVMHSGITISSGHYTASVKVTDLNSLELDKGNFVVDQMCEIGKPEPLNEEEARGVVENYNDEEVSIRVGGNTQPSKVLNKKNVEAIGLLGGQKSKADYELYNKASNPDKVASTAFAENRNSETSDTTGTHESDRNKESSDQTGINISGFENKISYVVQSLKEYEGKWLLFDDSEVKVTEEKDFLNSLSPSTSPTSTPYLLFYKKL
Method in brief: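 USP1/UAF1 complex (1nM) preincubated with compound 15 min at room temperature, then Ub-Rho substrate (150nM final) added. Fluorescence read kinetically at 480/540 nm, 6 reads every 60 seconds. Buffer: 50mM HEPES pH 7.8, 0.5mM EDTA, 0.1 mg/ml BSA, 1mM TCEP, 0.01% Tween-20.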

[13] = Primary qHTS for small molecule stabilizers of the endoplasmic reticulum resident proteome: Secreted ER Calcium Modulated Protein (SERCaMP) assay (AID 1508630); conditions: SH-SY5Y GLuc-SERCaMP (Gaussia luciferase released on ER calcium loss) secretion, thapsigargin, luminescence; series mostly up to 38.4 µM; note: % is set by controls: 0 for no effect and ±100 for the full control effect
Method in brief: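 GLuc-SERCaMP-expressing SH-SY5Y cells, pretreated 16 h with compound, are challenged with thapsigargin to empty ER calcium stores; after 4 h, coelenterazine is added directly to the medium and luminescence is imaged.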

[14] = qHTS Assay for Identification of Small Molecule Agonists for Hypoxia Response Element Signaling Pathway (AID 914; active = well fitted activation curve with a large enough effect in the signal ratio, with a control signal flat, not every such curve was filed as active; the % refers to the signal ratio; note: potency is the fitted concentration of half-maximal effect; for activation: % of control where 0% means no effect); conditions: ME-180 (cervical carcinoma) HRE-bla reporter, beta-lactamase ratio, CoCl2, 17 h; activation: stronger effect = higher value
Method in brief: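 HRE-bla ME-180 cells, overnight plating in Opti-MEM with 0.5% dialyzed FBS; cpd titration + EC50 CoCl2, 17 h, 37 degrees Celsius; CCF4 2.5 h RT; 460/530 nm ratio; AC50.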

[15] = target: Cytochrome P450 2C19 (Homo sapiens) (UniProt P33261); test: qHTS Assay for Inhibitors and Substrates of Cytochrome P450 2C19 (AID 899); conditions: recombinant CYP2C19, luciferin-H EGE luminescence; series mostly up to 57.1 µM; note: potency is the fitted concentration of half-maximal effect; nearly all actives have a fitted effect of over 60% in size
Cytochrome P450 2C19 (Homo sapiens), sequence (P33261 whole entry, looked up): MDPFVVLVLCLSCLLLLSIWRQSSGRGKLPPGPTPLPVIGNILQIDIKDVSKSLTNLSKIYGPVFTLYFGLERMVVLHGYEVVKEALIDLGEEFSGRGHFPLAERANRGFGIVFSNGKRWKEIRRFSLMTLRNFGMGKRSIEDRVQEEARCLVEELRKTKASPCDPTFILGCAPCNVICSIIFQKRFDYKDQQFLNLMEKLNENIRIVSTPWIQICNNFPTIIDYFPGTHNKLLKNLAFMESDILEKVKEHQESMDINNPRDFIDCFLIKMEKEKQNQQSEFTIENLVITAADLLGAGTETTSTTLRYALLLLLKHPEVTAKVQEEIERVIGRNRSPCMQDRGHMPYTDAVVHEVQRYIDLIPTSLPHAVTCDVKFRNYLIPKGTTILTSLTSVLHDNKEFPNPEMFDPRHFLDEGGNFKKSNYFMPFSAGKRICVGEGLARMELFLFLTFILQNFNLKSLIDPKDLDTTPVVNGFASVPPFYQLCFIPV
Method in brief: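 Reactions contain 5nM enzyme, 10uM Luciferin-H EGE (KM) and 50mM KPO4; compound preincubates 10 min at 37C, NADPH regeneration starts turnover for 60 min. Luminescence after detection reagent gives activity.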

[16] = target: Dual specificity protein kinase CLK4 (Homo sapiens) (UniProt Q9HAZ1); test: qHTS Assay for Inhibitors of CDC-like Kinase 4 (Kinase-Glo Assay) (AID 1770); conditions: recombinant Clk4, Kinase-Glo ATP depletion luminescence; series mostly up to 66.7 µM; note: % is set by controls: 0 for no effect and ±100 for the full control effect; nearly all actives have a fitted effect of over 65% in size
Method in brief: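 Recombinant human Clk4 (25 nM) phosphorylated RS repeat peptide (100 uM) with 1 uM ATP in Tris pH 7.5/MgCl2/EGTA/DTT/Triton buffer for 4.5 h at room temperature. Residual ATP was quantified by Kinase-Glo luciferase luminescence.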

[17] = target: Cytochrome P450 3A4 (Homo sapiens) (UniProt P08684); test: qHTS Assay for Inhibitors and Substrates of Cytochrome P450 3A4 (AID 884); conditions: recombinant CYP3A4, Luciferin-PPXE luminescence; series mostly up to 57.1 µM; note: % is set by controls: 0 for no effect and ±100 for the full control effect; nearly all actives have a fitted effect of over 50% in size
Cytochrome P450 3A4 (Homo sapiens), sequence (P08684 whole entry, looked up): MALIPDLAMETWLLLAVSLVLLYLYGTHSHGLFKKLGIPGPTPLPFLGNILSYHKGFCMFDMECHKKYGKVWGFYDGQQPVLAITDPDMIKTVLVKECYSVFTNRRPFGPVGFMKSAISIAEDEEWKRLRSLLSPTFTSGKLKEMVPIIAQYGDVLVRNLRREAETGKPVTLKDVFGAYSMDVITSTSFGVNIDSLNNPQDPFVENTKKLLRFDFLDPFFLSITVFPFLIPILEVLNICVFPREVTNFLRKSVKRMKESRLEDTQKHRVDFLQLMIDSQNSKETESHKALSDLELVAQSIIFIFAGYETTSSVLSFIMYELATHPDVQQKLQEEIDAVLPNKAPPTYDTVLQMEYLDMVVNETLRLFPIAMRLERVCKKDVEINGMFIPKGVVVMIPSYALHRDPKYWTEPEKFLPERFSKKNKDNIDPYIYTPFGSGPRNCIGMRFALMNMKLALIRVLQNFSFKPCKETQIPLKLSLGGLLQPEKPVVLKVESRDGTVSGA
Method in brief: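 20 nM human CYP3A4 with 25 uM Luciferin-PPXE (at KM) in 200 mM KPO4, preincubated 10 min with compound; NADPH regeneration started a 60 min RT reaction. Luciferin detected by luminescence, normalized to 57 uM ketoconazole as full inhibition.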

[18] = measured here: cell count channel max response
[19] = measured here: lipid channel max response

CN(C)C(=O)c1ccc(-c2nc(NC3CCNCC3)c3ccccc3n2)cc1
18.3%: max response [10, 19]
active: Potency [3] 20 µM
inactive: Potency [1] > 11.4 µM | activity change, negative = inhibition [2] 7.64% | activity change, negative = inhibition [4] 12.4% | activity, negative = inhibition [5] 11.2% | Potency [6] > 46 µM | Potency [7] > 46 µM | outcome [8] | Potency [9] | activity change, negative = inhibition [10] 4.99% | Potency [11] | Potency [12] | Potency [13]
14.8%: max response [10, 18]

CCNc1ncc2nc(-c3cn(C)c4ccccc34)c(=O)n(-c3ccc(OC)cc3)c2n1
23%: max response [10, 19]
inactive: Potency [1] > 11.4 µM | activity change, negative = inhibition [2] -24.5% | activity change, negative = inhibition [4] -8.46% | activity, negative = inhibition [5] -5.46% | Potency [6] > 9.22 µM | Potency [7] > 46 µM | outcome [8] | activation [14] -6.54% | activity change, negative = inhibition [10] 5.38% | Potency [11] | Potency [12] | Potency [13]
20.6%: max response [10, 18]

COc1ccccc1-c1ccc2ncnc(NC3CCNCC3)c2c1
10.6%: max response [10, 18]
inactive: Potency [1] > 11.4 µM | activity change, negative = inhibition [2] 2.47% | activity change, negative = inhibition [4] 5.17% | activity, negative = inhibition [5] 3.74% | Potency [6] > 46 µM | Potency [7] > 46 µM | outcome [8] | Potency [9] | activity change, negative = inhibition [10] 4.79% | Potency [12] | Potency [13]
12.3%: max response [10, 19]

Cc1ccccc1-c1cc(NCc2ccccc2)ncn1
28.2%: max response [10, 19]
active: Potency [3] 3.98 µM | Potency [15] 3.16 µM | Potency [12] 20 µM
24.9%: max response [10, 18]
inactive: Potency [1] > 11.4 µM | activity change, negative = inhibition [2] 19.4% | activity change, negative = inhibition [4] -13.3% | Potency [6] > 46 µM | Potency [7] > 46 µM | outcome [8] | activity change, negative = inhibition [10] 4.42% | Potency [16] | Potency [13]

COCCn1c(=O)c(-c2ccc(Cl)cc2)nc2cnc(Nc3ccccc3)nc21
12.1%: max response [10, 19]
10.8%: max response [10, 18]
active: Potency [3] 20 µM | Potency [14] 2.51 µM
inactive: Potency [6] > 9.22 µM | Potency [7] > 46 µM | outcome [8] | Potency [9] | activity change, negative = inhibition [10] 3.97% | Potency [16] | Potency [12] | Potency [13]

Cc1ccccc1-c1cc(Nc2ccccc2)ncn1
active: Potency [3] 3.98 µM | Potency [15] 3.16 µM
31.4%: max response [10, 19]
30.6%: max response [10, 18]
inactive: Potency [1] > 11.4 µM | activity change, negative = inhibition [2] -4.93% | activity change, negative = inhibition [4] 1.39% | activity, negative = inhibition [5] 4.11% | Potency [6] > 46 µM | Potency [7] > 46 µM | outcome [8] | Potency [17] | activity change, negative = inhibition [10] 4.64% | Potency [16] | Potency [11] | Potency [12] | Potency [13]

CN(C)C(=O)c1ccc(-c2cncnc2N2CCNCC2)cc1
16.8%: max response [10, 18]
20.2%: max response [10, 19]
inactive: Potency [1] > 11.4 µM | activity change, negative = inhibition [2] -5.59% | Potency [3] | activity change, negative = inhibition [4] 10.6% | activity, negative = inhibition [5] 9.81% | Potency [6] > 46 µM | Potency [7] > 46 µM | outcome [8] | Potency [9] | activity change, negative = inhibition [10] 5.34% | Potency [11] | Potency [12] | Potency [13]
